Compound activity: PubChem, Broad Institute
Rows were chosen to be rich in hits. Some 2.1% of all compounds tested hit in one or more screens of this group.
PvdQ acylase: P. aeruginosa PvdQ acylase inhibition; purified PvdQ acylase, fluorescence plate reader; inhibition, % at 10 µM; actives 0.063% (n = 340,000); AID 488965; in the data active = inhibition above about 30%, passing the limit was not always enough
CFTR F508del cor: CFTR F508del correction in bronchial cells. actives 0.36% (n = 350,000). activity (quench increase), % at 7.58 µM. CFBE cells, YFP halide quenching; stimulated with forskolin plus potentiator P3; % fluorescence drop versus neutral controls;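 active = mean added fluorescence quench of at least 8% versus neutral control, with both replicates also reaching 8%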;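 also: cells transiently co-express mutant CFTR-F508del with the halide-sensitive YFP; corrector assay measuring rescue of mutant channel to the surface after 24 h compound exposure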
ARNT TACC3 PPI: ARNT/TACC3 interaction disruption | AlphaScreen His-ARNT PAS-B/GST-TACC3 binding, luminescence; TACC3 fragment carries E629A point mutation | inhibition, % at 9.99 µM | actives 0.66% (n = 390,000) | AID 623870;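 active = mean inhibition of replicates at least 50% and at least half of replicates each reaching 50%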
rRNA inh HTS: inhibitors of bacterial rRNA selective over humanized ribosomes; actives 1.6% (n = 350,000); AID 720706; E. coli WT GFP vs humanized-ribosome RFP mutants, fluorescence, 24 h; active compounds read low; DMSO median 0, no signal -100; GFP signal change (wild-type ribosome), % (no concentration beside the values);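 active = significant combined selectivity score with lowered wild-type GFP, culture density cut under 30%, mutant RFP and density less affected; inactive = any of these conditions unmet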
ERAP1 HTS inh: inhibitors of human ERAP1 aminopeptidase | Q9NZ08 | inhibition, % at 10.7 µM | actives 0.15% (n = 340,000) | recombinant ERAP1, Leu-AMC fluorescence, 60 min;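 active = mean replicate inhibition of at least 30%, or all replicates individually reaching that 30% level; inactive = mean below 30% and not every replicate reaching it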
Target sequence (Q9NZ08 whole entry, looked up): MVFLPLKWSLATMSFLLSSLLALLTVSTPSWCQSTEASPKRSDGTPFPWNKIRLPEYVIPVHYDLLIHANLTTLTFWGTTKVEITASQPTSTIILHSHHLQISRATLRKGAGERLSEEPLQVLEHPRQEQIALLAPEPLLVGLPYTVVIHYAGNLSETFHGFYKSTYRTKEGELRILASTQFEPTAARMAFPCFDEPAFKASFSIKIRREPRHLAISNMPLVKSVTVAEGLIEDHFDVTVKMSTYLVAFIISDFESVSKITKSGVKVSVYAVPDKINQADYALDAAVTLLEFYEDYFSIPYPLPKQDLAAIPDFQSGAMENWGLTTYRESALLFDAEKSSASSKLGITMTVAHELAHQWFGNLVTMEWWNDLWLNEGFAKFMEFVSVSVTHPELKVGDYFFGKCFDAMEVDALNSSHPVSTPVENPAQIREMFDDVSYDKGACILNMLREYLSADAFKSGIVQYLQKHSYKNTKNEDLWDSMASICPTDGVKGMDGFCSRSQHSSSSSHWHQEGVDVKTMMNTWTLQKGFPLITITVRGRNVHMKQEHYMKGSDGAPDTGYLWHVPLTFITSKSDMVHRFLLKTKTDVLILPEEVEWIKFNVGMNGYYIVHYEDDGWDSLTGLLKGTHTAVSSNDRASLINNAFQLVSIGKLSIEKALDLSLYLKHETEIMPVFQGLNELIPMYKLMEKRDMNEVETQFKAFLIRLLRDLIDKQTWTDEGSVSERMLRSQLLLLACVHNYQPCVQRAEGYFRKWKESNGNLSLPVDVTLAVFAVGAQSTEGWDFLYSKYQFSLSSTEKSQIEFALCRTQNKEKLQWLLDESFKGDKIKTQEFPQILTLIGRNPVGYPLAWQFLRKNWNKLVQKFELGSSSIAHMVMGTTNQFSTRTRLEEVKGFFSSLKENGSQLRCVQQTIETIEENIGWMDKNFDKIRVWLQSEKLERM
A number is an active result; - = inactive; . = no result shown.

SMILES	PvdQ acylase	CFTR F508del cor	ARNT TACC3 PPI	rRNA inh HTS	ERAP1 HTS inh
Cc1noc(C)c1S(=O)(=O)Nc1ccc2c(c1)C(=O)N([C@H](C)CO)C[C@@H](C)[C@H](CN(C)C(=O)NC(C)C)O2	.	-	-	-	-
Fc1cccc(COc2ccccc2C(=S)N2CCCC2)c1	-	-	-	-30	-
Cc1cc(C)cc(NC(=O)CSc2ccc(-c3ccccn3)nn2)c1	-	-	-	-	-
Cc1ccc(Nc2nc(Cl)nc3ncn(C)c23)c(C)c1	-	-	-	-36	-
O=[N+]([O-])c1ccccc1/C=C/C=N/n1c(-c2ccccc2F)n[nH]c1=S	-	-	-	-21.4	-
COc1ccc(C(=O)NC(=S)NC(C)c2ccccc2)cc1 (stereo not given)	-	-	-	-32.3	-
CCCC(CCC)C(=O)Nc1cccc(-c2cn3c(n2)SCC3)c1	-	-	-	-	-
CN(C)c1ccc(CNC(=O)C2(C)Cc3c(-c4ccc(N(C)C)cc4)ccnc3O2)cc1 (stereo not given)	.	-	.	-	-
O=C(NC1CCC1)[C@@H]1[C@@H](CO)[C@@H]2Cn3c(ccc(-c4ccccc4F)c3=O)[C@H]1N2C(=O)CC1CC1	.	-	-	-	-
COc1cc(/C=C/C(=O)NCCc2ccc(S(N)(=O)=O)cc2)ccc1OCC#N	-	-	-	-25.8	-
C[C@H]1CN([C@@H](C)CO)C(=O)c2cccc(NC(=O)c3cnccn3)c2O[C@H]1CN(C)S(C)(=O)=O	.	-	-	-	-
C[C@@H]1CCCCO[C@@H](CN(C)C(=O)c2ccccc2)[C@@H](C)CN([C@@H](C)CO)C(=O)c2cc(NC(=O)NC3CCCCC3)ccc2O1	.	-	-	-	-
Cc1ccc(COc2ccc(/C=N/O)cc2)cc1	-	.	-	-16	-
S=C(NCc1ccc2c(c1)OCO2)Nc1ccc2nsnc2c1	41	-	-	-	-
CCCNC(=O)[C@@H]1[C@@H](CO)[C@@H]2Cn3c(cccc3=O)[C@@H]2N1CC1CC1	.	-	-	-	-
Oc1ccc(/C=N/NC(=S)Nc2cccnc2)c(O)c1O	-	-	64	-	-
CC(C)Oc1ccc(S(=O)(=O)N2CCOCC2)cc1NC(=O)CCCSc1ccccc1	-	8.4	-	-	-
CC(=O)Nc1ccc2c(c1)C(=O)N(C)[C@H]1CC[C@H](CC(=O)NCC3CCCCC3)O[C@H]1CO2	.	-	-	-	.
CCCc1ccc(-c2ccc(/C=C/C(=O)O)cc2)nc1	-	-	-	-26	-
CC=Cc1ccc2n(c1=O)C[C@@H]1[C@@H](CO)[C@H](C(=O)NCCc3cn(C)cn3)N(C(=O)C3CCCC3)[C@H]21 (mixture of isomers)	.	-	.	-	-
COc1cc(/C=N/NC(=O)c2[nH]nc3c2CCc2ccccc2-3)ccc1O	-	-	-	-20.1	-
C[C@H]1CN([C@@H](C)CO)C(=O)c2cccc(NC(=O)C3CCCCC3)c2O[C@H]1CN(C)S(C)(=O)=O	.	-	-	-	-
O=C1CN(S(=O)(=O)c2cccc(F)c2)C[C@@H]2[C@H](c3ccc(-c4ccccc4)cc3)[C@@H](CO)N12	.	-	.	-	-
O=C(CSc1cccc[n+]1[O-])Nc1cccc(Oc2ccccc2)c1	-	-	-	-	-
COC(=O)[C@]12C[C@H](CC(=O)NCc3cccs3)C(=O)N(Cc3ccccc3)C1=C[C@H](C(C)C)O[C@@H]2C1CC1	.	-	.	-	-
SMILES	PvdQ acylase	CFTR F508del cor	ARNT TACC3 PPI	rRNA inh HTS	ERAP1 HTS inh
O=C(c1ncn(Cc2ccccc2)c1C(=O)N1CCN(c2ccccc2)CC1)N1CCN(c2ccccc2)CC1	-	-	-	-	-
O=C(NC(Cc1c[nH]c2ccccc12)C(=O)O)c1ccc(F)cc1 (stereo not given)	-	-	-	-	-
O=C(C[C@@H]1CC[C@@H](NC(=O)CC2CC2)[C@@H](CO)O1)NCc1ccccc1	.	-	.	-	-
CC[n+]1c(C)n(C)c2cc(S(=O)(=O)N(C)C)ccc21	-	-	-	-	50.8
COc1ccccc1N1CCN(C(=O)c2ccc3noc(-c4ccccc4)c3c2)CC1	.	-	.	-13	-
C[C@@H]1CN([C@@H](C)CO)C(=O)c2cc(-c3ccccc3)cnc2O[C@H]1CN(C)C(=O)Cc1ccccc1	.	-	-	-	-
CC(C)COc1ccc(C(=O)NC(Cc2c[nH]c3ccccc23)C(=O)NN)cc1 (stereo not given)	-	.	-	-35	-
O=C(C[C@@H]1CC[C@H]2[C@@H](COC[C@H](O)CN2Cc2cccc(C(F)(F)F)c2)O1)NCc1ccncc1	.	-	-	-	-
O=C(NCC[C@H]1CC[C@@H](NS(=O)(=O)Cc2ccccc2)[C@H](CO)O1)C1CC1	.	-	-	-	-
O=c1c2c(nc3c(-c4ccc(Cl)cc4)c[nH]n13)CCC2	-	-	46.0	-	-
CCOC(=O)CNC(=S)N(Cc1ccccc1)Cc1ccccc1F	-	-	-	-33.8	-
CN1C(=O)c2cc(NC(=O)c3ccc(F)cc3)ccc2OC[C@H]2O[C@@H](CC(=O)NC3CCC3)CC[C@H]21	.	-	-	-	-
O=S(=O)(NC1CCc2ccccc21)c1ccc(S(=O)(=O)N2CCCC2)cc1 (stereo not given)	-	-	-	-29	-
Cn1nnnc1N=N/C(=N/Nc1ccccc1)c1ccccc1	-	12.6	-	-	.
Cc1noc(C)c1S(=O)(=O)Nc1ccc2c(c1)C(=O)N([C@@H](C)CO)C[C@H](C)[C@@H](CN(C)Cc1ccncc1)OCCCC[C@@H](C)O2	.	-	-	-	-
CCOC(=O)c1nc(C)sc1-c1ccnn1S(=O)(=O)c1ccc(Cl)cc1Cl	-	-	-	-29	-
Oc1cccc(/C=N/NC(=S)Nc2cccnc2)c1O	-	.	66	.	.
CCc1c(C)c2cc(Cl)c(O)c(CN(CC)CC)c2oc1=O	-	-	-	-	85
COc1ccc(C2C3=C(COC3=O)Oc3cc4c(cc32)OCO4)cc1OC (stereo not given)	-	9.6	-	-	-
C[C@H]1CN([C@@H](C)CO)S(=O)(=O)c2ccc(C3=CCCCC3)cc2O[C@@H]1CN(C)C(=O)c1ccc(F)cc1	.	-	-	-	-
O=C(OCC(=O)N1CCOCC1)c1cc2ccccc2oc1=O	-	-	-	-	-
S=C(N/N=C/c1ccccc1)N1CCOCC1	-	.	46	.	.
COC(=O)C1=C(C)N(C)C(=NCc2ccc3c(c2)OCO3)NC1c1cccc(F)c1 (stereo not given)	.	-	.	-	-
COC(=O)CC1Sc2ccccc2NC1=O (stereo not given)	-	.	-	.	.
COc1cc(C2C=C(Nc3ccccc3)C(=O)N2c2ccccc2)ccc1O (stereo not given)	-	.	-	.	.
SMILES	PvdQ acylase	CFTR F508del cor	ARNT TACC3 PPI	rRNA inh HTS	ERAP1 HTS inh
O=C(N/N=C/c1cccnc1)c1cc(-c2cccs2)nc2ccccc12	-	.	-	.	.
CC(=O)Nc1ccc2c(c1)C(=O)N(C)[C@H]1CC[C@H](CC(=O)NCc3ccc4c(c3)OCO4)O[C@@H]1CO2	.	-	-	-	.
O=C(COc1ccccc1)OCC(=O)c1ccc(S(=O)(=O)N2CCCCC2)cc1	39.9	-	-	.	-
CN(C)CCCN1c2ccccc2Sc2ccccc21	-	11	-	.	-
CCOc1ccc(N(CC(=O)NC(C(C)C)C(C)C)S(=O)(=O)c2ccc(OC)c(OC)c2)cc1	-	-	-	-30	-
O=C(CSc1ccc(-c2ccc(Cl)cc2)nn1)N1CCCc2ccccc21	-	-	-	-	-
Cc1noc(C)c1NC(=O)N(C)C[C@H]1Oc2ccc(NC(=O)Nc3ccccc3)cc2C(=O)N([C@H](C)CO)C[C@H]1C	.	-	-	-	-
CCOC(=O)c1sc(NC(=O)CSC(=S)N2CCN(C)CC2)nc1C	-	-	-	-25	-
